Many of the other results were omitted from the sample, so hits are more common in it than they were.
CBX7 inh: CBX7 chromodomain binding inhibitors, primary screen, biochemical, AlphaScreen; AlphaScreen His6-CBX7 / biotin-H3K27me3 peptide binding; hits give low values; AID 1224903, 2016; normalised signal (fraction of DMSO) (test concentration not listed); 66,000 tested, 1.1% active; Chromobox protein homolog 7 (Homo sapiens), O95931; in the data active means normalised signal below about 0.5
Target sequence (O95931 whole entry, looked up): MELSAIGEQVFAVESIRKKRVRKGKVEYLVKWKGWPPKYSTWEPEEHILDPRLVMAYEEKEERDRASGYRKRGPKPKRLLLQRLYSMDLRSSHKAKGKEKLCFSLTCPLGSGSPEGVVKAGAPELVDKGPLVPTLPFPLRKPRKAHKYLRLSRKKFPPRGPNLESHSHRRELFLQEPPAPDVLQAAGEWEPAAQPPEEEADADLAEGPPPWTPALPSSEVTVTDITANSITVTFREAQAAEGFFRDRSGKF
* hit, by the source's call.

SMILES | CBX7 inh
O=C(Nc1nnc(-c2cccs2)o1)c1ccc(S(=O)(=O)N2CCCC2)cc1 | 0.13*
CCC1CCCCN1S(=O)(=O)c1ccc(C(=O)Nc2nnc(-c3ccc(Cl)s3)o2)cc1 (centres undefined) | 0.383*
Cc1c(Cl)cccc1NC(=O)c1cnc2ccccn2c1=O | 1.04
COc1ccc(C(=O)Nc2cccc(-c3nc4ccccc4o3)c2)cc1OC | 1.27
O=C(NCC1CCCO1)C1c2ccccc2C(=O)N1Cc1ccccc1 (centres undefined) | 1.04
Cc1ccc(-n2ncc(C(=O)Nc3ccc(C)c(Cl)c3)c2C2CCNCC2)cc1C | 0.873
COc1ccc(N2CCN(Cc3nc(-c4ccc(C)cc4)no3)CC2)cc1 | 0.316*
CN(C)c1ccc(Nc2nc(-c3ccccc3Cl)nc3ccccc23)cc1 | 0.305*
CCCN1CCCc2cc(CN(CCCN3CCOCC3)C(=O)Nc3ccc(CC)cc3)ccc21 | 0.523
Cc1ccc2c(c1)c(=O)c(C(=O)c1ccccc1)cn2Cc1ccc(F)cc1 | 0.706
O=C(CN1CCCCC1)Nc1c2c(nc3ccccc13)CCCC2 | 0.904
CCN(CCCNC(=O)CCCN1C(=O)COc2ccc(C)cc21)c1cccc(C)c1 | 0.849
CC1NC(=O)NC1CCCCCC(=O)OCC(=O)c1ccccc1 (centres undefined) | 0.159*
CCC(=O)N1CCc2cc(S(=O)(=O)NCCC(=O)N3CCN(c4cccc(C)c4C)CC3)ccc21 | 1.05
c1ccc(C(c2ccccc2)N2CCN(CCCc3c[nH]c4ccccc34)CC2)cc1 | 0.501
COc1cccc(-c2nnc(NC(=O)c3ccc(S(=O)(=O)N(C)C)cc3)o2)c1 | 0.229*
COc1ccc(S(=O)(=O)N(CC(=O)Nc2ccc(C)cc2)c2ccc(C)cc2)cc1 | 0.993
COC(=O)c1c[nH]n2c(NC3CCCCCC3)c(-c3ccc(OC)cc3)nc12 | 0.339*
COc1ccccc1-c1nnc(NC(=O)c2ccc(S(=O)(=O)N3CCC(C)CC3)cc2)o1 | 0.852
Cc1ccc(-c2noc(COc3ccc(C)cc3Br)n2)cc1 | 1.19
CCN(CCCNC(=O)CN1C(=O)COc2ccc(C(C)(C)C)cc21)c1cccc(C)c1 | 0.268*
CCCCSCCCNC(=O)Cn1ncc2ccsc2c1=O | 0.967
COc1ccc2cc(CCNC(=O)Cc3cccc4ccccc34)c(=O)[nH]c2c1 | 0.967
CCOc1ccc(-c2nc3ccc(C(=O)NCCN(C)C)cc3nc2-c2ccc(OCC)cc2)cc1 | 1.69
CCc1ccc(NC(=O)c2nn3c(C(F)(F)F)cc(-c4ccc(Cl)cc4)nc3c2Cl)cc1 | 0.858
SMILES | CBX7 inh
COc1ccc(NC(=O)c2c[nH]n3c(=O)cc(C4CCN(C(=O)OC(C)(C)C)CC4)nc23)cc1OC | 0.892
Cc1cc(C)n(Cc2ccc(F)cc2)c(=O)c1C#N | 1.13
c1ccc2[nH]c(-c3c[nH]c4ccccc34)nc2c1 | 0.86
Cc1ccc2nc(-c3ccccn3)c(Nc3ccc(C(C)C)cc3)n2c1 | 0.617
COc1cccc(CN2CCN(Cc3ccc(OC)cc3OC)CC2)c1 | 0.878
Cc1ccc(Nc2c(-c3c(F)cccc3Cl)nc3cccc(C)n23)cc1 | 0.96
CN(CCCNC(=O)c1cc2c(-c3ccc(Cl)cc3)nn(C)c2s1)Cc1ccccc1 | 1.17
O=C(CC1Sc2ccc(C(F)(F)F)cc2NC1=O)Nc1ccccc1SC(F)(F)F (centres undefined) | 1.08
Cc1onc(-c2ccccc2)c1C(=O)Nc1sc2c(c1C#N)CCCCC2 | 0.972
CN(C)CCCN1C(=O)CCn2c(-c3ccccc3)c(-c3ccccc3)c3cccc1c32 | 0.491*
COc1cc(OC)cc(-c2nnc(NC(=O)c3ccc(S(=O)(=O)N4CCC(C)CC4)cc3)o2)c1 | 0.981
Cc1ccc(-n2c3c(cc(C(=O)Nc4ccccc4C)c2=O)C(=O)CC(C)(C)C3)cc1 | 1.14
COc1ccc(S(=O)(=O)N(CC(=O)NCc2ccncc2)c2ccc(C)cc2)cc1 | 1.02
CN(C)CCNC(=O)c1cc(-c2ccncc2)nc2ccccc12 | 1.13
Cc1nc(C)c(-c2csc(Nc3ccc(N(C)C)cc3)n2)s1 | 0.0536*
CCn1cnc2cc(NCc3cccc(OC)c3)ccc21 | 0.914
Cc1ccc(-c2nnc(Nc3ccc(O)cc3)c3ccccc23)cc1S(=O)(=O)NC(C)(C)C | 0.674
CCn1cnc2cc(NCc3ccc(Cl)cc3)ccc21 | 0.888
O=C(Nc1nc(-c2ccccn2)cs1)c1ccc(S(=O)(=O)N2CCCc3ccccc32)cc1 | 0.892
CC(C)n1cnc2cc(NCc3ccccn3)ccc21 | 0.227*
O=C(NCc1nc2ccccc2n1Cc1c(F)cccc1Cl)c1ccccc1 | 0.829
CCC(C)(C)NC(=O)C1CCC(CNS(=O)(=O)c2cccc3cccnc23)CC1 (centres undefined) | 0.982
Cc1ccccc1-c1nc(CN2CCCC(C(=O)NCC3CCCO3)C2)c(C)o1 (centres undefined) | 0.885
Cc1nc(C)c(-c2csc(Nc3ccc(C(=O)O)cc3)n2)s1 | 0.876
Cc1ccc2cc(CCNC(=O)c3c(F)cccc3Cl)c(=O)[nH]c2c1C | 1.07
SMILES | CBX7 inh
CC1CCCCC1NC(=O)C1c2cccn2CC(=O)N1C1CC1 (centres undefined) | 0.838
CCCCCCc1cc2cc(-c3csc(Nc4ccccc4F)n3)c(=O)oc2cc1O | 0.972
COc1ccc(CCNC(=O)c2nc(-c3ccc(C)cc3)oc2C)c(OC)c1 | 0.75
O=C(O)c1ccc2c(c1)NC(=O)c1ccccc1S2(=O)=O | 1.01
CCCn1cnc2cc(NCc3cccc(OC)c3OC)ccc21 | 0.673
Cc1ccc(Nc2c(-c3ccc(Cl)cc3)nc3ncccn23)cc1C | 1.12
CCOc1cccc2sc(NC(=O)c3ccc(S(=O)(=O)N4CCC(C)CC4)cc3)nc12 | 1.05
COC(=O)c1c[nH]n2c(NC3CCC(C)CC3)c(-c3ccc(C)cc3)nc12 (centres undefined) | 0.23*
Brc1ccc2nc(-c3ccccn3)c(Nc3ccc4c(c3)OCO4)n2c1 | 0.659
COc1ccc(Cn2c(=O)[nH]c3cc(C(=O)N4CCN(c5ncccn5)CC4)ccc3c2=O)cc1 | 1
CC(C)OCCCNC(=O)c1ccc(NC2=NC3CS(=O)(=O)CC3S2)cc1 (centres undefined) | 1.01
CCOC(=O)c1ccc(NC(=O)Cn2ncc3c2-c2cc(C)ccc2OC3)cc1 | 0.975
CCc1ccc2oc(-c3cccc(NC(=O)c4ncn[nH]4)c3)nc2c1 | 0.0127*
COc1cccc(-c2nn(C)c3sc(C(=O)Nc4cccc(SC)c4)cc23)c1 | 0.982
CCOC(=O)c1ccc(NC(=O)COc2ccc(OC)cc2)cc1 | 1.28
CC1CC(C)CN(S(=O)(=O)c2ccc(C(=O)Nc3nnc(-c4cccs4)o3)cc2)C1 (centres undefined) | 0.877
Cc1cc(C)c(OCC(O)Cn2cnc3ccccc32)c(C)c1 (centres undefined) | 0.482*
CCCCC(=O)Nc1cccc(-c2csc(-c3ccccc3)n2)c1 | 1.1
CCc1ccc(NC(=O)CN(C)S(=O)(=O)c2ccc3c(c2)n(C)c(=O)c(=O)n3C)cc1 | 1.01
Nc1nonc1-n1nnc(C(=O)O)c1CSc1nc2ccccc2o1 | 0.0178*
Cc1ccc(Nc2cc(C(=O)NCc3ccc(Cl)cc3)c3ccccc3n2)c(C)c1 | 0.901
CCc1nnc(NC(=O)c2cc3ccccc3cc2OC)s1 | 1.02
CC1CC(C)CN(CCCNC(=O)c2cc3c(-c4ccc(Cl)cc4)nn(C)c3s2)C1 (centres undefined) | 1.09
Cc1ccn2c(-c3csc(Nc4ccccc4C)n3)c(C)nc2c1 | 1.05
COc1ccc(C2CC(=O)C3=C(C2)Nc2ccccc2NC3c2ccncc2)cc1OC (centres undefined) | 1.02
O=C(Nc1nnc(-c2ccc(F)cc2)o1)c1ccc(S(=O)(=O)N2CCOCC2)cc1 | 0.00366*
CC(C)CN(CC(C)C)S(=O)(=O)c1ccc(C(=O)Nc2nnc(-c3cccs3)o2)cc1 | 0.963
Cc1ccc(-c2cc(C(=O)Nc3ccc(Cl)cc3)c3ccccc3n2)cc1 | 0.808
CCCn1cnc2cc(NCc3cccc(OC)c3O)ccc21 | 0.913
Cc1cc(Oc2ccccc2F)nc(N2CCOCC2)n1 | 1.05

Source: PubChem (Bradner/Qi Labs at DFCI)
